Assay results as given in PubChem BioAssay AID1159580 (chemical genetic matrix, 2015).
Where “and” joins values, the source holds several entries; their conditions need not be identical. Equal entries are not always repeated. In all, about 5,500 compounds went through this assay and about 2,000 (36%) were called active. Another 18% or so got no clear call; they are omitted. Cut-off read from the data, not from the text of the source: active = normalized growth mostly below about 0.91 (no sharp cut-off); inconclusive = no clear call, values can overlap the other calls; inactive = mostly above about 0.92. This is one part of the list.

Assay: chemical genetic growth profiling, strain panel (AID 1159580);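 note: tested at 20 µM; growth read once vehicle control cultures reached saturation at 30 °C; 1 = growth at the plate median or of vehicle wells; lower values mean less growth of the strain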
Settings: S. cerevisiae deletion strains, growth OD

Measured: normalized growth

CCOC(=O)C(Cc1ccc(O)cc1)NC(C)=O (stereo unspecified)
inactive: locus YAL013W, strain DEP1, active compounds read low 0.99 | locus YAL021C, strain ccr4, active compounds read low 1.01 | locus YAL026C, strain drs2, active compounds read low 1.01 | locus YAL030W, strain snc1, active compounds read low 1 | locus YBL061C, strain skt5, active compounds read low 1.02 | locus YBR009C, strain hhf1, active compounds read low 0.974 | locus YBR021W, strain FUR4, active compounds read low 1.01 | locus YBR023C, strain chs3, active compounds read low 1.01 | locus YBR171W, strain sec66, active compounds read low 1.01 | locus YBR229C, strain ROT2, active compounds read low 1.01 | locus YBR231C, strain swc5, active compounds read low 1 | locus YBR279W, strain paf1, active compounds read low 1 | locus YCL011C, strain gbp2, active compounds read low 1 | locus YCL016C, strain dcc1, active compounds read low 1 | locus YCL029C, strain bik1, active compounds read low 0.999 | locus YCL069W, strain vba3, active compounds read low 0.989 | locus YCR088W, strain abp1, active compounds read low 1.01 | locus YDL005C, strain med2, active compounds read low 1.02 | locus YDL035C, strain GPR1, active compounds read low 1.02 | locus YDL040C, strain nat1, active compounds read low 1.01 | locus YDL074C, strain BRE1, active compounds read low 1.02 | locus YDL101C, strain DUN1, active compounds read low 1.02 | locus YDL134C, strain PPH21, active compounds read low 1 | locus YDL185W, strain tfp1, active compounds read low 0.993 | locus YDL192W, strain arf1, active compounds read low 0.996 | locus YDR001C, strain nth1, active compounds read low 1.01 | locus YDR069C, strain doa4, active compounds read low 0.998 | locus YDR101C, strain arx1, active compounds read low 0.996 | locus YDR137W, strain rgp1, active compounds read low 1.02 | locus YDR150W, strain NUM1, active compounds read low 1.01 | locus YDR159W, strain sac3, active compounds read low 0.985 | locus YDR162C, strain NBP2, active compounds read low 1.02 | locus YDR195W, strain ref2 1.01 | locus YDR297W, strain sur2, active compounds read low 1 | locus YDR318W, strain mcm21, active compounds read low 1.01 | locus YDR334W, strain swr1, active compounds read low 0.997 | locus YDR335W, strain msn5, active compounds read low 1.01 | locus YDR388W, active compounds read low 1.01 | locus YDR392W, strain spt3, active compounds read low 1.03 | locus YDR502C, strain sam2, active compounds read low 0.992 | locus YEL003W, strain gim4, active compounds read low 1.01 | locus YEL037C, strain rad23, active compounds read low 1 | locus YEL061C, strain CIN8 (second series), active compounds read low 0.998 | locus YEL061C, strain CIN8, active compounds read low 1.01 | locus YER015W, strain faa2, active compounds read low 1 | locus YER016W, strain bim1, active compounds read low 1.03 | locus YER110C, active compounds read low 1.01 | locus YER111C, strain swi4, active compounds read low 1.02 | locus YER155C, strain BEM2 (second series), active compounds read low 1.04 | locus YER155C, strain BEM2, active compounds read low 1 | locus YER167W, strain BCK2, active compounds read low 1.02 | locus YFR010W, strain ubp6, active compounds read low 0.987 | locus YGL078C, strain dbp3, active compounds read low 0.993 | locus YGL086W, strain mad1, active compounds read low 1 | locus YGL167C, strain pmr1, active compounds read low 1.01 | locus YGL173C, strain kem1, active compounds read low 1.01 | locus YGL227W, strain vid30, active compounds read low 1 | locus YGL240W, strain doc1, active compounds read low 1.03 | locus YGL248W, strain PDE1, active compounds read low 1.01 | locus YGL253W, strain hxk2, active compounds read low 1 | locus YGR078C, strain PAC10, active compounds read low 1.02 | locus YGR135W, strain pre9, active compounds read low 0.989 | locus YGR229C, strain SMI1, active compounds read low 1.03 | locus YGR252W, strain gcn5, active compounds read low 0.961 | locus YHR013C, strain ard1, active compounds read low 1.03 | locus YHR027C, strain rpn1, active compounds read low 1.01 | locus YHR030C, strain SLT2, active compounds read low 1.02 and 0.974 | locus YHR079C, strain IRE1 (second series), active compounds read low 1.01 | locus YHR079C, strain IRE1, active compounds read low 0.984 | locus YHR094C, strain hxt1, active compounds read low 1.01 | locus YHR129C, strain ARP1, active compounds read low 1.01 | locus YHR142W, strain chs7, active compounds read low 1.01 | locus YHR200W, strain rpn10, active compounds read low 1.01 | locus YIL066C, strain RNR3, active compounds read low 1.01 | locus YIL073C, strain SPO22, active compounds read low 1 | locus YIL125W, strain kgd1, active compounds read low 1 | locus YIR030C, strain dcg1, active compounds read low 0.997 | locus YJL092W, strain hpr5, active compounds read low 1 | locus YJL095W, strain BCK1 (second series), active compounds read low 1.03 | locus YJL095W, strain BCK1, active compounds read low 1.04 and 0.965 | locus YJL115W, strain asf1, active compounds read low 0.999 | locus YJL129C, strain trk1, active compounds read low 1.02 | locus YJL134W, strain LCB3, active compounds read low 1.02 | locus YJL154C, strain vps35, active compounds read low 1.01 | locus YJL164C, strain tpk1, active compounds read low 1 | locus YJL166W, strain qcr8, active compounds read low 0.995 | locus YJL168C, strain set2, active compounds read low 1.01 | locus YJL187C, strain SWE1 (second series), active compounds read low 1.02 | locus YJL187C, strain SWE1, active compounds read low 1.01 | locus YJR043C, strain POL32, active compounds read low 1.02 | locus YJR066W, strain TOR1, active compounds read low 0.887
